Test results reported in the supplement of paper PMC6555819.

Assays:
Test in all cases: PBM binding z-score (relative to random genomic background probes); higher = stronger binding; sequences stand for … in GC…GCGATTGACAGCGTAGAATGAAGG
[1] = system: PPARg:RXRa DBDmut IVT, anti-RXR (DBD mutation: RXRa K156A/R161A, NR concentration 270 nM, RXRa partner concentration 90 nM)
Summary of the method: (§1)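 On custom Agilent 4×180K arrays, double-stranded probes with 34-nt variable regions carried direct-repeat seeds, single-nucleotide variants, half-site ablations or random human genomic background. Ligand-free nuclear receptor dimers were applied for 1 h, and binding was read with antibodies against each partner (one per run). Binding z-scores come from regression-normalized fluorescence, with the random background probes as reference.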

[2] = system: PPARg:RXRa IVT, anti-PPARg (NR concentration 270 nM, RXRa partner concentration 90 nM)
Summary of the method: as §1

[3] = system: PPARg DBDmut:RXRa IVT, anti-PPARg (DBD mutation: PPARg1 K132A/R137A, NR concentration 270 nM, RXRa partner concentration 90 nM)
Summary of the method: as §1

[4] = system: PPARg DBDmut IVT, anti-PPARg (DBD mutation: PPARg1 K132A/R137A, NR concentration 270 nM)
Summary of the method: as §1

[5] = system: PPARg homodimer (NR concentration 180 nM)
Summary of the method: as §1

[6] = system: PXR:RXRa (NR concentration 270 nM, RXRa partner concentration 90 nM)
Summary of the method: as §1

[7] = system: PXR homodimer (NR concentration 270 nM)
Summary of the method: as §1

[8] = system: RARa:RXR (NR concentration 270 nM, RXRa partner concentration 90 nM)
Summary of the method: as §1

[9] = system: RARa homodimer (NR concentration 270 nM)
Summary of the method: as §1

[10] = system: RARb:RXRa (NR concentration 270 nM, RXRa partner concentration 90 nM)
Summary of the method: as §1

[11] = system: RARb homodimer (NR concentration 270 nM)
Summary of the method: as §1

[12] = system: RARg:RXRa (NR concentration 270 nM, RXRa partner concentration 90 nM)
Summary of the method: as §1

[13] = system: RARg homodimer (NR concentration 270 nM)
Summary of the method: as §1

[14] = system: RXRa DBDmut IVT, anti-RXR (DBD mutation: RXRa K156A/R161A, NR concentration 90 nM)
Summary of the method: as §1

[15] = system: RXRa homodimer (NR concentration 180 nM)
Summary of the method: as §1

[16] = system: THRa:RXRa (NR concentration 90 nM, RXRa partner concentration 90 nM)
Summary of the method: as §1

[17] = system: THRa homodimer (NR concentration 90 nM)
Summary of the method: as §1

[18] = system: VDR homodimer (NR concentration 270 nM)
Summary of the method: as §1

Row | Sequence | PBM binding z-score [1] | PBM binding z-score [2] | PBM binding z-score [3] | PBM binding z-score [4] | PBM binding z-score [5] | PBM binding z-score [6] | PBM binding z-score [7] | PBM binding z-score [8] | PBM binding z-score [9] | PBM binding z-score [10] | PBM binding z-score [11] | PBM binding z-score [12] | PBM binding z-score [13] | PBM binding z-score [14] | PBM binding z-score [15] | PBM binding z-score [16] | PBM binding z-score [17] | PBM binding z-score [18]
1 | TCTAGCAGGCCAGAGGTTCACTCAAGAGGTACGG | 0.614 | -0.232 | -1.08 | -0.88 | -0.59 | 0.274 | -0.691 | 0.324 | -0.904 | 0.468 | 0.483 | 0.466 | 0.306 | 0.415 | 0.756 | 0.0642 | -0.939 | 1.54
2 | CCTTACGGGTCGCTCCAGGTTATAGCATCGGAGT | 0.145 | 0.244 | -1.18 | -0.791 | 0.495 | 1.93 | -0.171 | 1.02 | -0.313 | 1.22 | 1.07 | 0.907 | 1.08 | 0.0194 | 1.14 | 4.18 | 0.109 | 0.177
3 | CCGAGTAGGTTATGGGGCATTGAGGCAACGGTGA | 3.23 | 3.52 | -0.234 | 0.034 | 1.19 | -0.0257 | 0.241 | 0.37 | 0.756 | 0.976 | 1.14 | 0.411 | 0.507 | -0.0381 | 0.499 | 0.886 | 0.453 | -0.13
4 | ATGTCTAGGTAAGACTCAGTTCAGTGAAGAACGC | 0.955 | 0.996 | 0.297 | 0.538 | 0.433 | 0.668 | 1.4 | -0.0923 | 0.712 | 0.132 | 0.578 | 0.0385 | 0.257 | 0.0481 | 0.0164 | 0.567 | 0.326 | 1.07
5 | TCAGCTAGGTCAACGATGGTCAGCTAATCTGCTA | 4.15 | 4.22 | -0.361 | -0.524 | 1.38 | 1.42 | -0.591 | 1.96 | -0.477 | 4.05 | 3.49 | 3.89 | 4.83 | 1.11 | 2.49 | 2.88 | 0.578 | -0.3
6 | TCTTGTAGATCAAGCAGGTAAAGAAAGCCTGAGT | 1.45 | 0.35 | 0.0649 | 0.0829 | 0.161 | 0.0667 | 0.176 | 0.203 | -0.0123 | -0.301 | -0.462 | -0.262 | -0.32 | 0.476 | -0.157 | 0.095 | -0.499 | -0.555
7 | GGAACGAGGGCATTCGAGTTGATAGAATGGCGAT | 2.73 | 1.93 | -0.165 | -0.814 | -0.265 | 3.87 | 1.31 | 0.709 | -0.629 | 1.69 | 0.53 | 1.01 | 1.5 | 2.88 | 0.761 | 3.35 | -0.605 | 3.02
8 | CGTCAAAGTTCCACTAAGGTAACGTAAAGCACGC | 0.458 | 0.925 | -0.504 | 0.445 | 0.404 | 0.17 | 0.428 | 2.22 | 0.139 | 0.704 | 0.376 | 0.418 | 0.398 | 0.475 | 0.357 | 4.02 | 1.69 | 0.238
9 | AATACAGGGTCACTAGGCCACAGTAGGTACGAAT | 4.65 | 6.73 | 4.31 | 2.11 | 3.96 | 3.36 | 0.57 | 4.14 | 1.37 | 4.27 | 3.36 | 5.36 | 4.87 | 2.86 | 5.56 | 3.38 | 1.32 | 2.95
10 | TCTCGGAGGACATGAAGGTCAGAGCTTTCCAGAG | 2.01 | 0.772 | -0.736 | -1.67 | 0.875 | 1.77 | 0.899 | 1.69 | 0.0257 | 2.63 | 3.3 | 2.47 | 2.57 | 0.811 | 1.44 | 2.28 | 0.338 | 1.2
11 | CCTAGTTGGTCAAGGTCACACGCGCTATAGGTAC | 2.5 | 3.82 | 0.145 | 0.325 | 2.68 | 4.09 | 2.6 | 4.13 | 1.78 | 4.39 | 4.39 | 4.76 | 4.72 | 2.18 | 4.7 | 4.17 | 4.19 | 3.41
12 | AGAACGAGGGCAATGAGTTGATATCACGGGTGGC | 3.27 | 2.39 | 0.947 | -0.37 | 0.0848 | 1.68 | 4.4 | 0.557 | -0.0418 | 1.95 | 1.12 | 1.33 | 1.45 | 2.15 | 1.2 | 1.17 | -0.128 | 2.71
13 | CCTAATGGGCCAAAAAGGTCATTGATGCCGATAA | 2.24 | 2.34 | -0.601 | -0.248 | 3.03 | 4.65 | 2.85 | 5.08 | 1.31 | 3.99 | 4.33 | 4.34 | 4.05 | 1.29 | 4.45 | 3.03 | 0.29 | 2.59
14 | TCTTGTAGATCAACAGGAGGTTAAAAAAGATCGA | 1.2 | 0.996 | 0.773 | 1.21 | -0.0647 | 0.969 | -0.197 | 0.92 | 0.296 | 0.47 | 0.404 | 0.947 | 0.461 | 0.247 | 0.896 | 0.886 | -0.654 | 0.215
15 | CGTCCAAGGTCAAGGTCAGTGATAGAGACTCGAA | 3.79 | 4.5 | 1.28 | 0.138 | 4.99 | 5.05 | 1.18 | 5.44 | 2.41 | 5.73 | 5.36 | 6.7 | 7.67 | 3.76 | 6.55 | 4.48 | 3.93 | 3.53
